Reference: PubChem BioAssay AID504725 (Broad Institute, 2011)
Measured potencies and affinities stand elsewhere. Values without a mark were called inactive. The rule behind the calls is not given here.

target: KSHV LANA C-terminal domain (residues 932-1162) binding to LBS DNA (UniProt O40947); assay: KSHV LANA DNA-binding disruption – biochemical, fluorescence polarization, cherry-picked samples, dose response (AID 504725); conditions: MBP-C-LANA / FAM-LBS DNA fluorescence polarization, percent change from plate compound-well median; series mostly up to 35 µM; activity change, negative = inhibition: at the top concentration

Going from `CC(C)c1ccc(NC(=O)Cn2c(=O)oc3cccnc32)cc1` to `CN(CC(=O)Nc1ccc(N2CCOCC2)cc1)C(=O)CSc1ccc(Br)cc1`, the “activity change, negative = inhibition” value falls from 1.09% to -1.1%.

First: CCc1noc(C)c1C(=O)N1CCCC(N2CCN(c3ccc(F)cc3)CC2)C1 (stereo not drawn)
Second: Cc1ccc2c(c1)nnn2C1CCN(C(=O)c2cccs2)CC1
The “activity change, negative = inhibition” value of the first is higher: 0.418% for the first, -0.596% for the second.

First: CCN(C(=O)COC(=O)CCCOc1ccc(Cl)cc1C)c1c(N)n(Cc2ccccc2)c(=O)[nH]c1=O
Second: CN(c1ccc(OCC(=O)OCC(=O)c2c(N)n(C)c(=O)n(C)c2=O)cc1)S(=O)(=O)c1ccc2ccccc2c1
The “activity change, negative = inhibition” value of the first is lower: -5.38% for the first, 1.36% for the second.

First: O=C(Nc1ccccc1F)c1coc(=O)c(Br)c1
Second: O=C(CN(Cc1ccccc1F)C(=O)c1csnn1)NCc1ccc2c(c1)OCO2
The “activity change, negative = inhibition” value of the first is lower: 0.139% for the first, 1.89% for the second.

Going from `Cc1ccc(C)c(OCC(=O)N(Cc2nnc(-c3ccccc3Cl)o2)C2CC2)c1` to `O=C1c2ccccc2C(=O)N1Cc1ccc2c(c1)OCO2`, the “activity change, negative = inhibition” value falls from 1.41% to -2.44%.

Compared with `C/C(=N\NC(=O)CCc1c(C)n[nH]c1C)c1ccc([N+](=O)[O-])cc1`, `Cc1cc(/C=N/Nc2ccc([N+](=O)[O-])cn2)c(C)n1-c1cccc(C(=O)O)c1` is higher in “activity change, negative = inhibition” value: 3.11% for the first, 14% for the second.

First: COc1c2c(nc3occc13)C(CCC(C)(C)O)(OC)C(O)CC2 (stereo not drawn)
Second: COc1ccc(NC(=O)CO/N=C2/CCCc3nonc32)c(OC)c1
The “activity change, negative = inhibition” value of the first is lower: -3.02% for the first, 3.72% for the second.

First: Cn1c(N)c(C(=O)COC(=O)c2ccc(Cl)c(S(=O)(=O)N3CCCC3)c2)c(=O)n(C)c1=O
Second: CC(C)Cn1c(N)c(C(=O)CSc2nnc(-c3ccco3)n2C)c(=O)n(C)c1=O
The “activity change, negative = inhibition” value of the first is lower: -4.06% for the first, -1.86% for the second.

Compared with `COc1cccc(NC(=O)CN(C)CC(=O)NCc2ccco2)c1`, `COc1cccc(NC(=O)N(CCN(C)C)C(C)c2cccnc2)c1` (stereo not drawn) is higher in “activity change, negative = inhibition” value: -0.425% for the first, 1.39% for the second.

Going from `COC(=O)C1=C(N)OC2=C(C(=O)CCC2)C1c1cccs1` (stereo not drawn) to `COc1ccc(C(=O)c2ccsc2N)cc1`, the “activity change, negative = inhibition” value rises from -1.63% to 3.03%.

Going from `CC(=O)N/C(=N\OCc1ccc(Br)cc1)c1nonc1NC(C)=O` to `CC(=O)N/C(=C/c1ccc(OS(=O)(=O)c2ccc(C)cc2)cc1)C(=O)Nc1ccc(C(=O)O)cc1`, the “activity change, negative = inhibition” value rises from -2.09% to 1.24%.

First: N#CCCN(CCC#N)C(=O)C1c2ccccc2Oc2ccccc21
Second: CN(C)CCCNC(=O)c1ccccc1Oc1ccccc1
The “activity change, negative = inhibition” value of the first is lower: -7.45% for the first, -1.55% for the second.

Going from `O=C(CN1C(=O)NC2(CCCC2)C1=O)Nc1ccccc1-c1ccccc1` to `COc1ccc(N=C2SC(CC(=O)Nc3ccccc3)C(=O)N2Cc2ccco2)cc1` (stereo not drawn), the “activity change, negative = inhibition” value rises from -1.4% to 0.033%.

First: COc1cc(OC)cc(C(=O)NC2CC3CCC(C2)N3C)c1 (stereo not drawn)
Second: COc1ccc(/C=N/NC(=O)c2ccc3nc[nH]c3c2)c(OC)c1
The “activity change, negative = inhibition” value of the first is higher: 5.68% for the first, -4.41% for the second.

Compared with `O=C(O)CCN1C(=O)/C(=C\c2ccc(-c3nc4ccccc4s3)o2)SC1=S`, `Cc1cccc(-c2nsc(SCC(=O)Nc3nccs3)n2)c1` is higher in “activity change, negative = inhibition” value: -1.43% for the first, 2.95% for the second.

Going from `O=S(=O)(NCc1cccnc1)c1ccc(Cl)s1` to `COc1ccc(NS(=O)(=O)c2cccc3ccccc23)cc1`, the “activity change, negative = inhibition” value rises from -0.117% to 1.39%.

Going from `NC(=O)C1=NOC(CNc2ncc(C(F)(F)F)cc2Cl)C1` (stereo not drawn) to `Nc1nc(C(F)(F)F)cc(=O)[nH]1`, the “activity change, negative = inhibition” value falls from -1.77% to -6.46%.

Going from `Cc1cc2c(N)cccc2nn1` to `FC(F)(F)c1nnc(-c2ccccc2)nc1N1CCCC1`, the “activity change, negative = inhibition” value rises from -4.72% to 1.81%.

Compared with `O=C1c2cccc3c(N4CCCCC4)ccc(c23)C(=O)N1c1cccc(O)c1`, `NNC(=O)C1C(O)CCC2CN3CCc4c([nH]c5ccccc45)C3CC21` (stereo not drawn) is higher in “activity change, negative = inhibition” value: -8.1% for the first, 2.2% for the second.
